In PubChem BioAssay (Tox21):
Values joined by “and” are separate entries in the source; they are usually repeats but may differ in a detail not shown here. Equal values may be shown once. Inconclusive results are not listed. Entries that show only a call come without a potency. Active and inactive are the calls of the source. Calls come from the whole dose curve; as a rule, active = well fitted cell-killing curve with a large enough effect in the repeat runs; inconclusive = weak or mixed curves, or effect the other way; inactive = no such curve, though single readings can be large or run the other way.

Test: qHTS assay to identify small molecule antagonists of the progesterone receptor (PR) signaling pathway - cell viability counter screen (AID 1346798); note: nearly all actives have a fitted effect of over 50% in size
Settings: PR-UAS-bla HEK293T viability, CellTiter-Glo luminescence, 16 h; series mostly up to 92.4 µM
Description: National Center for Advancing Translational Sciences [NCATS]
NIH Chemical Genomics Center [NCGC]
U.S. Environmental Protection Agency [EPA]
National Institutes of Environmental Health Sciences [NIEHS]
National Toxicology Program [NTP]
U.S. Food and Drug Administration [FDA]
Progesterone receptor (PR), a nuclear hormone receptor, plays an important role in development, metabolic homeostasis and reproduction. It is activated by the steroid hormone progesterone. Endocrine disrupting chemicals (EDCs) and their interactions with steroid hormone receptors like PR causes disruption of normal endocrine function. To identify the compounds that inhibit PR signaling, a PR-UAS-bla GripTite cell line i.e. PR-UAS-bla HEK293T (Invitrogen, Carlsbad, CA, USA) containing a beta-lactamase reporter gene under the control of an UAS response element was used to screen Tox21 10K compound library. The cytotoxicity of the Tox21 compound library against the PR-bla cell line was tested in parallel by measuring the cell viability using CellTiter-Glo assay in the same wells.
Tox21 Assay Protocol Summary:
PR-UAS-bla HEK293T cells were dispensed at 3,000 cells/4 uL of assay medium containing 2% charcoal stripped FBS per well into black wall/clear-bottom 1536-well plates using a Multidrop Combi (ThermoFisher Scientific, Waltham, MA) dispenser. After the assay plates were incubated at a 37C and 5% CO2 for 4 hr, 23 nL of compounds dissolved in DMSO, positive controls or DMSO only was transferred to the assay plate by a Pintool station (Kalypsys, San Diego, CA), followed by addition of 1 uL of R5020 in assay medium using a Flying Reagent Dispenser (FRD, Aurora Discovery, San Diego, CA). The plates were incubated at 37C and 5% CO2 for 16 hr. Then 1 uL of LiveBLAzer B/G FRET substrate was added using a Flying Reagent Dispenser, the plates were incubated at room temperature for 2 hours, and fluorescence intensity was measured by an Envision plate reader (PerkinElmer, Shelton, CT). For cell viability readout that measures cytotoxicity, 4 uL/well of CellTiter-Glo reagent was added into the assay plates using a FRD. After 30 min incubation at room temperature, the luminescence intensity in the plates was measured using a ViewLux (PerkinElmer) plate reader.
Potency is the fitted concentration of half-maximal effect.

Row | Compound | Potency
1 | CC(C)=CC1C(C(=O)OCN2C(=O)C3=C(CCCC3)C2=O)C1(C)C (stereo not given) | inactive
2 | CC(C)=CC1C(C(=O)OCc2cccc(Oc3ccccc3)c2)C1(C)C (stereo not given) | inactive
3 | COP(=S)(OC)Oc1ccc(S(=O)(=O)N(C)C)cc1 | inactive
4 | CCCCCCCCCC(CC)c1ccc(S(=O)(=O)O)cc1 (stereo not given) | 30.9 µM (active) and 29.8 µM (active) and 27.3 µM (active)
5 | Nc1ccc2ccccc2c1 | inactive
6 | CN(C)c1nc(=O)n(C2CCCCC2)c(=O)n1C | inactive
7 | CCCCOCC1CO1 (stereo not given) | inactive
8 | O=C1Nc2ccc(Cl)cc2C(c2ccccc2)=NC1O (stereo not given) | inactive
9 | Brc1ccc(Br)cc1 | inactive
10 | NN=C(N)N | inactive
11 | COP(=O)(NC(C)=O)SC (stereo not given) | inactive
12 | CCOP(=O)(O)OCC (tested in a mixture with another compound) | inactive
13 | ClCc1ccccn1 | inactive
14 | Nc1ncn[nH]1 | inactive
15 | O=[N+]([O-])/N=C1\NCCN1Cc1ccc(Cl)nc1 | inactive
16 | C=C(C)C#N | inactive
17 | N#CC(c1ccccc1)c1ccccc1 | inactive
18 | [Cl-].[Cl-].[Cl-].[Fe+3] | inactive
19 | CC1(C)Cc2cccc(O)c2O1 | inactive
20 | O=C(O)CF | inactive

Row | Compound | Potency
21 | C[N+](C)(C)C | inactive
22 | O=C1CCCO1 | inactive
23 | O=S(=O)(O)C(F)(F)C(F)(F)C(F)(F)C(F)(F)C(F)(F)C(F)(F)C(F)(F)C(F)(F)F | 29.2 µM (active) and 19.3 µM (active)
24 | C[C@]12CC[C@H]3[C@@H](CCC4=CC(=O)CC[C@@H]43)[C@@H]1CC[C@@H]2O | inactive
25 | CNC(=O)CSP(=S)(OC)OC | inactive
26 | Cc1ccc(N=CN(C)C=Nc2ccc(C)cc2C)c(C)c1 | inactive
27 | NC(=O)CN1CCCC1=O | inactive
28 | CCCCCCCCCCCCCl | inactive
29 | CN(C)P(=O)(N(C)C)N(C)C | inactive
30 | CCOP(=S)(OCC)OP(=S)(OCC)OCC | inactive
31 | CCC1(c2ccc(N)cc2)CCC(=O)NC1=O (stereo not given) | inactive
32 | S=c1[nH]c2ccccc2[nH]1 | 24.4 µM (active)
33 | CCOS(=O)(=O)OCC | inactive
34 | CCC/C=N/O | inactive
35 | CCC[CH2][Sn]([Cl])([Cl])[CH2]CCC | 1.1 µM (active) and 1.37 µM (active)
36 | CCCCSP(=O)(SCCCC)SCCCC | inactive
37 | N#Cc1cccnc1 | inactive
38 | CC(C)(c1ccccc1)c1ccc(O)c(C(C)(C)c2ccccc2)c1 | 17.1 µM (active) and 48.6 µM (active)
39 | CC1=C(C(=O)Nc2ccccc2)SCCO1 | inactive
40 | c1ccc(C2CO2)cc1 (stereo not given) | inactive
